Reference: PubChem BioAssay AID488899 (Broad Institute, 2010)
The campaign covered roughly 330,000 compounds. About 2,800 (0.85%) were called active. This is one part of a sample in which actives are shown more often than they occur.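 Rule for the calls: active = mean inhibition across replicates of 60% or more, whatever share of single replicates reaches that level; inconclusive = some that reach 60%, reason not given; inactive = mean inhibition across replicates below 60%.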

Assay: MITF transcriptional activity suppression – cell-based, SK-MEL-5, single point, luciferase, primary screen (AID 488899)
Conditions: SK-MEL-5 TRPM1 promoter luciferase, 24 h; at 12.5 µM; hits give high values

inhibition, inactive:
N#CC1(Nc2ccc(-c3ccc(Cl)cc3)cc2)CCCC1 -58.9%
Nc1nonc1-n1nnc(C(=O)N/N=C/c2cc(Br)ccc2O)c1CSC1=NCCS1 17.4%
CCCOc1cccc(C(=O)Nc2nnn(CCC)n2)c1 -31.2%
Cn1c(NC(=O)c2ccccc2)nc2ccccc21 -26.1%
Cc1nc(-c2nnc(SCC(=O)Nc3cc(C(F)(F)F)cc(C(F)(F)F)c3)n2C)cs1 6.42%
COc1ccc2sc(N(CCCN(C)C)C(=O)c3ccc(S(=O)(=O)N(C)C4CCCCC4)cc3)nc2c1 55.2%
CN(C)c1ccc(CSc2ccccc2)cc1 -111%
CCOC(=O)N1CCN(S(=O)(=O)c2cc3c(cc2C)NC(=O)CO3)CC1 2.83%
COc1ccc(OC)c(-c2c(=O)n(OCc3ccccc3Br)c3ccccc3[n+]2[O-])c1 15.9%
O=c1oc2ccccc2c(=O)c2ccccc12 -0.811%
CCCN(CCC)S(=O)(=O)c1cc2c(cc1Br)CCN2C(=O)CC 0.177%
Cc1cccc(/C(N)=N/OC(=O)c2ccccc2Cl)c1 -7.17%
O=S(=O)(NCc1ccccc1Cl)c1cnc[nH]1 9.3%
CCC1=C(OC(=O)N(CC)CC)N2C(=O)OC(=NCCc3c[nH]c4ccccc34)[C@]2(C)[C@H]2C1=CC[C@H]1C(=O)N(CC)C(=O)[C@H]12 1.76%
O=[N+]([O-])c1ccccc1/C=C/CN1CCC(O)CC1 -6.15%
CC(C)c1cc(C(=O)N/N=C/C(Br)=C/c2ccccc2)n[nH]1 11.7%
CCOC(=O)C1CCCN(C(=O)/C=C/c2ccc(OC)cc2)C1 (stereo not drawn) -11.1%
Cc1cc(C)nc(SCC(=O)N(C)C)n1 2.39%
CCC1SC(CC)C(=O)N(CC(=O)NC2CCCCC2)C1=O (stereo not drawn) 13.1%
CC(Oc1ccc(Br)cc1)C(=O)NC1CCCCCC1 (stereo not drawn) -16.6%
CSc1ccccc1NC(=O)c1cnc2sc(C)cn2c1=O -128%
COc1ccc(S(=O)(=O)N2CCOCC2)cc1NC(=O)c1ccc(OCC(C)C)c(OC)c1 -3.59%

inhibition, active:
Cc1cccc(NC(=O)c2nc(S(=O)(=O)Cc3ccccc3)ncc2Cl)c1 70.8%
C/C(=N\NC(=O)c1ccccc1F)c1ccccn1 62.2%
c1ccc2cc3c(NCCN4CCOCC4)ccnc3cc2c1 80.4%
Cc1cc(C)c2nc3nc(C)cc(C)c3c(N)c2c1 69%
C#CCOCCOCCOCCNc1nc(N2CCN(C(=O)CCCCCCCCCCNC(=O)[C@H]([C@@H](C)CC)n3cc(CCCCN=C(N)N)nn3)CC2)nc(N2CCN(C(=O)CCCCCCCCCCNC(=O)[C@H](CO)n3cc(CCCSC)nn3)CC2)n1 72.9%
CSc1nnc(NC(=O)c2nc(S(=O)(=O)Cc3ccc(C)cc3)ncc2Cl)s1 62.7%
